Compound activity: PubChem, National Center for Advancing Translational Sciences (NCATS)
D2 ag-1 = human D2 receptor agonism in beta-arrestin assay. AID 624465. DiscoveRx PathHunter D2 beta-arrestin, luminescence, 90 min; 100% = 57 uM dopamine signal. P14416. activation, % (no concentration beside the values). 360,000 tested, 0.084% active; in the data active means activation above about 40%
Target sequence (P14416 whole entry, looked up): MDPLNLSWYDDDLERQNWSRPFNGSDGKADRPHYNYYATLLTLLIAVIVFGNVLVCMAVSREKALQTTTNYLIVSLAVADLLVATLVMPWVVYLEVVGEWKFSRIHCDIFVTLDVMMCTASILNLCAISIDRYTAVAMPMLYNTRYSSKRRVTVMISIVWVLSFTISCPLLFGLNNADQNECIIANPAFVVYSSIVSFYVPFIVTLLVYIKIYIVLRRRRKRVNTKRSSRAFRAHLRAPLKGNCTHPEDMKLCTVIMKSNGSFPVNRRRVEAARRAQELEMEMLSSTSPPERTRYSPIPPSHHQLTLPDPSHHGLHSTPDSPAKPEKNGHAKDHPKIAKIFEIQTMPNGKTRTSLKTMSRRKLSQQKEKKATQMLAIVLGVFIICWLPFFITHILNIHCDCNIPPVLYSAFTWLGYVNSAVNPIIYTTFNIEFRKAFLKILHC
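Agonist mode: compounds alone added to overnight-plated D2 PathHunter cells for 90 min at 37 C, with 57 uM final dopamine (EC100) defining full response. Beta-arrestin recruitment detected by chemiluminescent reagent, read after 1 h at ambient temperature.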
D2 PAM-1 = D2 dopamine receptor (human) potentiation | 340,000 tested, 0.34% active | potentiation, % at 10 µM | P14416 | HEK293 T-REx D2, calcium flux, EC20 dopamine potentiation | AID 485347;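 active means potentiation over 3 SD above the plate norm, cut at about 30% in these data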; further: 0% is about no effect
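Calcium flux readout, no-wash dye, 1 read/s. Inducible HEK293 Trex D2 line, overnight 30 C. Compound alone 180 s (agonist flags), then EC20 dopamine, another 180 s to score potentiation.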
D2 ag-2 = activates the human D2 dopamine receptor. P14416. HEK293 T-REx D2 cells, calcium flux agonist mode. activation, % at 2 µM. 340,000 tested, 0.53% active. AID 485358;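 active means activation over 3 SD above normal in the single-dose calcium agonist read, cut at about 30% in these data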; further: 0% is about no effect
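HEK293 Trex D2 cells, tetracycline-induced, o/n 30 C 5% CO2; no-wash Ca dye, RT 30–90 min; 10-cycle baseline, 23 nl cpd added, kinetic Ca read 180 s; agonist hits = positive Ca response.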
D2 PAM-2 = potentiates the human D2 dopamine receptor allosterically; potentiation, % (no concentration beside the values); 360,000 tested, 0.23% active; DiscoveRx D2 beta-arrestin cells, luminescence, 90 min; 100% = 57 uM dopamine signal; in the data active means potentiation above about 50%
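D2 cells co-treated with compound plus 50 nM dopamine (EC20) for 90 min at 37 deg C to detect potentiation. Beta-arrestin recruitment was read as enzyme-fragment luminescence after 1 h at ambient temperature. Full response was set by 57 uM dopamine.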
D2 antag = D2 dopamine receptor (human) antagonism; inhibition, % at 10 µM; HEK293 TREx D2 cells, calcium flux, dopamine EC80; P14416; AID 485344; 340,000 tested, 2% active; in the data active means inhibition above about 30%; inactive means below that, where a call was filed; further: 0% is about no effect
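Tetracycline-induced HEK293 TREx cells expressing D2 receptor forced-coupled to calcium signalling, loaded with no-wash calcium dye. Compounds added and calcium flux read 180 s, then dopamine added at EC80 and read a further 180 s.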
* hit, by the source's call; ? = inconclusive; nt = no result given. This is a sample that favours compounds with a hit; in the whole collection about 2.4% have one here.

SMILES | D2 ag-1 | D2 PAM-1 | D2 ag-2 | D2 PAM-2 | D2 antag
CC1CCN(C(=O)CSc2nnc3ccc(-c4cccnc4)nn23)CC1 | -1.5 | -4.4 | -0.1 | 16.0 | 37.8*
O=[N+]([O-])c1ccc(C=CC=Cc2ccccc2)cc1 | 1.1 | nt | nt | -3.9 | nt
O=C(CN1C(=O)CSc2ccc(S(=O)(=O)N3CCOCC3)cc21)NCCCN1CCc2ccccc2C1 | 0.4 | -19.8 | 1.2 | -21.4 | 47.1*
O=C(O)c1ccccc1-c1ccc(/C=c2\sc3nc4cc(Br)cnc4n3c2=O)o1 | -1.5 | -5.3 | 0.2 | -7.1 | -4.9
CCc1cc(=O)[nH]c(SCc2nc(-c3cccc(Cl)c3)no2)n1 | nt | -0.5 | nt | nt | nt
Cc1ccc(-c2nnc(SCC(=O)NC(C)(C)C)nc2-c2ccc(C)cc2)cc1 | nt | 10.5 | 0.9 | nt | nt
COc1ccc(CCNC(=O)CCCCn2c(=O)c3ccccc3n(Cc3cc(C)ccc3C)c2=O)cc1OC | nt | 0.9 | -0.3 | nt | nt
O=C(Nc1nccs1)c1cccc(N2C(=O)c3cccc4c([N+](=O)[O-])ccc(c34)C2=O)c1 | 14.0 | 5.8 | 5.7 | 74.5* | -1.0
COc1cc(-c2nc(-c3ccccc3)c(-c3ccc(Br)cc3)[nH]2)cc(OC)c1O | nt | 4.3 | 0.1 | nt | nt
Cc1ccccc1/C(N)=N/OC(=O)/C=C/c1ccccc1 | ? | -0.3 | 0.1 | 86.9* | 7.5
Cc1ccc(Cn2c(=O)n(Cc3ccc(Cl)cc3)c(=O)c3cccnc32)cc1 | nt | 1.1 | nt | nt | nt
Cc1ccc(-c2csc3ncnc(N4CCN(Cc5ccccc5)CC4)c23)cc1 | -2.1 | nt | nt | -2.9 | nt
CCCn1c(SCC(=O)N2CCN(C(=O)c3ccco3)CC2)nc2ccccc2c1=O | -2.4 | -2.1 | 0.9 | 5.0 | 30.8*
COc1cccc(C2/C(=C(\O)c3ccc4c(c3)OCO4)C(=O)C(=O)N2CCN(C)C)c1OC (stereo not drawn) | -3.5 | 4.2 | -2.3 | -9.8 | 41.0*
COc1ccc(OC)c(NC(=O)C2(C)CCN2Cc2ccccc2OC(F)F)c1 (stereo not drawn) | 108.2* | nt | nt | 17.6 | nt
O=C1CN(C(=O)COc2ccc(F)cc2Cl)c2ccccc2N1 | -0.1 | 1.5 | -0.2 | 6.5 | 14.8
CNC(=O)c1ccc(Nc2nnc(-c3ccc(C)c(S(=O)(=O)N4CCOCC4)c3)c3ccccc23)cc1 | nt | -2.4 | 0.3 | nt | nt
Cn1cccc1-c1cc(C(=O)N/N=C/c2cc(Br)ccc2O)[nH]n1 | 7.1 | nt | nt | -29.6 | nt
COc1ccc(OC)c(NC(=O)NCc2ccc(F)cc2)c1 | -0.1 | -16.1 | 0.8 | -18.2 | 38.9*
CCCC(C(=O)NC1CCCC1)N(CC1CCCO1)C(=O)CNS(=O)(=O)c1ccc(F)cc1 (stereo not drawn) | -3.6 | -3.9 | 0.2 | -0.7 | 31.8*
Cn1c(COc2ccccc2)nnc1SCc1cc(=O)[nH]c2ccccc12 | 1.0 | 1.5 | 0.9 | 0.6 | 38.7*
CCc1ccc(NC(=O)N(Cc2cccnc2)Cc2ccco2)cc1 | -2.0 | 32.4* | -0.5 | -14.4 | -5.6
O=C(NC1CCCC1)c1c[nH]c2ccc(S(=O)(=O)Nc3cccc(C(F)(F)F)c3)cc2c1=O | nt | 17.0 | 1.3 | nt | nt
COc1ccc(OCC(=O)NCCS(=O)(=O)N2CCN(c3cccc(Cl)c3)CC2)cc1 | nt | -5.3 | 0.7 | nt | nt
COc1ccc(NC(=S)NC2CCN(Cc3ccccc3)CC2)cc1OC | 1.1 | -18.3 | 0.5 | -14.9 | 23.2
SMILES | D2 ag-1 | D2 PAM-1 | D2 ag-2 | D2 PAM-2 | D2 antag
Cc1ccc(NC(=O)N2CCC(N3CCN(Cc4ccccc4)C(=O)C3=O)CC2)cc1Cl | nt | -6.7 | 0.5 | nt | nt
COc1ccc(CCN2C(=O)CN=C2Nc2ccc(F)cc2)cc1OC | -3.3 | -1.9 | -0.5 | -4.4 | 5.6
OCCC1CN(Cc2ccc(F)cc2)CCN1CCc1ccccc1 (stereo not drawn) | -2.0 | -1.8 | -3.2 | -1.6 | 42.7*
CC1CCN(S(=O)(=O)c2ccc3c(c2)N(CC(=O)NCC(C)c2ccccc2)C(=O)CO3)CC1 (stereo not drawn) | nt | -4.7 | -0.8 | nt | nt
CC(=O)c1ccccc1OCC(O)CN1CCN(c2ccccn2)CC1 (stereo not drawn) | 10.5 | 0.1 | 0.1 | -5.8 | 15.4
CC(C)CCC(CCN1CCOCC1)c1ccc2c(c1)OCO2 (stereo not drawn) | -0.4 | 2.5 | 0.1 | -14.0 | 30.9*
CN(c1ccccc1)S(=O)(=O)c1ccc(Cl)c(C(=O)NC2=NCCS2)c1 | 2.6 | 31.3* | -1.4 | 7.6 | -11.1
COc1cccc(NS(=O)(=O)c2ccc3[nH]cc(C(=O)NC4CCCCC4)c(=O)c3c2)c1 | nt | -3.1 | 0.2 | nt | nt
COc1ccc(N2CCN(C(=O)C34CCC(C)(C(=O)C3)C4(C)C)CC2)cc1 (stereo not drawn) | -0.5 | 4.2 | 0.0 | -5.0 | 36.8*
COC(=O)COc1ccc2c(-c3cccc([N+](=O)[O-])c3)cc(=O)oc2c1 | 1.1 | -7.0 | 0.9 | 19.0 | 49.5*
